# Only a selection was taken, and hits are over-represented in it overall.
# Cruzain inh noDet – blocks cruzain activity in detergent-free assay; P25779; purified cruzain, Z-FR-AMC fluorescence, no detergent; Potency, µM, without a hit: max response, negative = inhibition, usual class: inhibitors; hit rate 2.3% among 200,000;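 also: plate controls were enzyme without inhibitor for no effect and buffer without enzyme for full effect; nearly all actives have a fitted effect of over 40% in size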
# Target sequence (P25779 123-467 limits assumed): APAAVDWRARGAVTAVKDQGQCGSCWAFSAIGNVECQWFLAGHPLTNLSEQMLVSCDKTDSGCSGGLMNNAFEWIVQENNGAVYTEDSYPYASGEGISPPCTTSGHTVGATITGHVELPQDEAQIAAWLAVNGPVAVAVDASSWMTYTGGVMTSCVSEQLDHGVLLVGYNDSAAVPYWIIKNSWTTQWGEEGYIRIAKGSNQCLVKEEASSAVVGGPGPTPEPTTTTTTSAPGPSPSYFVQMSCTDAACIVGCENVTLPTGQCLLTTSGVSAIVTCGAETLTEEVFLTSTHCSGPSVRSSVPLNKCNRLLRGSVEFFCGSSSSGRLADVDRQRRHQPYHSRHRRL
#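 Purified cruzain at 1.5 nM, pre-incubated 15 min with compound at room temperature in 100 mM sodium acetate pH 5.5, 5 mM DTT, 0.00005% Triton X-100. Reaction started with 2 uM Z-FR-AMC; AMC fluorescence increase over 60 s gives rate.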
# Cruzain Triton – inhibitors of Trypanosoma cruzi cruzain with detergent; purified cruzain, Z-FR-AMC fluorescence, 0.01% Triton; Potency, µM, for the others: max response, negative = inhibition, actives largely listed as inhibitors; hit rate 0.43% among 200,000; AID 1478;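 also: plate controls were neutral wells for no effect and buffer without enzyme for full effect; nearly all actives have a fitted effect of over 40% in size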
#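 Sodium acetate buffer (100 mM, pH 5.5) containing 5 mM DTT and 0.01% Triton X-100 hosted 1.5 nM cruzain and test compound for 15 min at room temperature. Cleavage of 2 uM Z-FR-AMC was then tracked by fluorescence.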
# NS1 inh – influenza NS1 inhibition; Potency, µM (top dose mostly 46.1 µM), inactives show top-dose activity, positive = more growth; hit rate 0.4% among 270,000; calls by dose curve; also: actives are rising curves; nearly all actives have a fitted effect of over 50% in size
#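 Read-out: OD600 growth recovery of NS1-expressing budding yeast. Cells grown overnight at 30C in -URA glucose medium, washed, resuspended and diluted 1:100 in 2% galactose assay medium, pH 6.0. Same strain lacking NS1 served as positive control.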
# * = called active by the depositor; ? = inconclusive; / = no result shown. Unless noted, calls follow the shape of the dose curve; as a rule, active = well fitted curve in the direction sought with a large enough effect; inconclusive = small, poorly fitted or top-dose-only effect, or another doubt; inactive = no such curve, though single readings can be large; an effect the other way counts as inactive or inconclusive. Potency is read from the fitted curve at half-maximal effect.
SMILES,Cruzain inh noDet,Cruzain Triton,NS1 inh
COc1cc(SC#N)ccc1N=Cc1c(C)[nH]n(-c2cccc3ccccc23)c1=O,25µM*,-5%,-2%
O=C(CC1C(=O)NCCN1Cc1ccc(Cl)c(F)c1)NC1CCC1 (stereo not given),/,/,15%
Cc1cc(NC(=O)c2ccc(F)cc2F)n(-c2nc3ccccc3[nH]2)n1,20µM*,4%,2%
CCc1ccc(-c2cc(-c3n[nH]c(=S)n3CC)c3ccccc3n2)cc1,16µM*,-3%,21%
O=C(O)CSc1nnnn1-c1ccc2c(c1)OCCO2,-5%,-8%,11%
Cc1ccc(-c2nnc(Nc3cccc(Br)c3)c3ccccc23)cc1S(=O)(=O)N1CCCCC1,6.3µM*,-3%,/
O=c1c2ccccc2nc(SCc2nnc(-c3ccccc3Br)o2)n1-c1ccccc1,32µM*,-1%,-16%
CCc1ccc(Nc2sc(C(=O)c3ccc(F)cc3)c(N)c2S(=O)(=O)c2ccccc2)cc1,7.9µM*,-4%,/
Cc1cc(OCC(=O)N2CCCCCC2)ccc1[N+](=O)[O-],-3%,-3%,-4%
Cc1csc(NC(=O)c2ccc3c(c2)OCO3)n1,/,/,-13%
CCN(CC)CCC#CC1(O)c2ccccc2-c2ccccc21,/,/,3%
Cc1cc(/C=N/NC(N)=S)c(O)c(/C=N/NC(N)=S)c1,/,/,-2%
CCCCn1c(Nc2ccccc2)nc2ccccc21,-5%,1%,-4%
CCOC(=O)c1cc(-c2ccccc2)n(-c2cccc(C(=O)Nc3cccc(C(C)=O)c3)c2)c1C,?,-1%,/
COc1ccc(N=Nc2ccc(O)c3ncccc23)cc1,/,/,17%
Cc1ccc2c(CNCC(C)c3ccccc3)c(C(=O)O)n(Cc3ccccc3C)c2c1 (stereo not given),-11%,-2%,/
CC1=NN(c2ccccc2)C(=O)C1/C=C1/NC(=S)NC1=O (stereo not given),/,/,-2%
COC(=O)c1c(NC(=O)CSc2ncnc3[nH]ncc23)sc2c1CCC2,/,/,-2%
CC(=O)c1n[nH]nc1Nc1nc(C)cc(C)n1,0%,-6%,-11%
CCc1c(C)c2ccc(O)c(CN3CCCC3)c2oc1=O,/,/,1%
COc1cccc(OC)c1OC(=O)/C=C/c1ccc(C)o1,/,/,-12%
O=C(O)c1ccc(COc2c(F)c(F)c(F)c(F)c2F)o1,16µM*,28µM*,4%
CC(C)c1ccc(NC(=O)CSc2ncccc2C(=O)Oc2cccc([N+](=O)[O-])c2)cc1,16µM*,-7%,?
COc1ccc(CCN2CCCn3c2nc2c3c(=O)n(CC(C)C)c(=O)n2C)cc1OC,/,/,0%
COc1ccc(Nc2nc(C)cc(C)c2C#N)cc1,-10%,2%,8%
SMILES,Cruzain inh noDet,Cruzain Triton,NS1 inh
CCOc1ccc(C2C(C(=O)Nc3ccc(OC)cc3)=C(C)Nc3nc(CCCO)nn32)cc1 (stereo not given),-6%,0%,/
O=C(NNC(=O)c1ccccc1F)c1cccc(Cl)c1,4%,1%,-14%
COc1ncnc2c1NC1=C(S2)C(=NCCC(=O)O)CC(C)(C)C1,-14%,-12%,-7%
Cc1ccccc1NC(=O)COC(=O)/C=C/c1cn(-c2ccccc2)nc1-c1cccnc1,25µM*,-5%,26%
O=C(/C=C1\SC(=O)N(CC(=O)Nc2ccc(Cl)cc2)C1=O)Nc1ccc(F)cc1,?,-3%,3%
COc1cccc(-n2c(SCC(=O)Nc3ccc4c(c3)OCO4)nc3c([nH]c4ccccc43)c2=O)c1,16µM*,-4%,/
CN1CCN(c2ncc3ncc(=O)n(C[C@H]4CCCO4)c3n2)CC1,20µM*,?,/
O=C(NNC(=O)C1CC1)c1cc2cc3ccccc3nc2s1,/,/,-2%
COc1ccccc1NS(=O)(=O)c1cc([N+](=O)[O-])ccc1N/N=C/c1c(C)[nH]c2ccccc12,7.9µM*,0%,9%
COc1ccccc1NC(=O)COc1ccc(/C=N/NS(=O)(=O)c2ccc(C)cc2)cc1,-28%,-3%,4%
CCN1CCN(c2c(Cl)cccc2NC(=O)c2ccc3nsnc3c2)CC1,/,/,0%
CCC1CCCCN1c1ccc([N+](=O)[O-])cc1/C=N/NC(=O)Cn1c2ccccc2c(=O)c2ccccc21 (stereo not given),6.3µM*,-1%,14%
Cc1cc(C(=O)NCC(=O)OC(C(=O)Nc2cc(C(F)(F)F)ccc2Cl)c2ccccc2)ccc1[N+](=O)[O-] (stereo not given),32µM*,4.5µM*,30%
